This is a sample that favours compounds with a hit; in the whole collection about 19% have one here.
IL-1B inflam inh: blocks inflammasome-driven IL-1 beta release. 360,000 tested, 4.7% active. activity change, % at 57.5 µM. THP-1 LPS/ATP IL-1B secretion, AlphaLISA, 16 h; stronger effect = lower value; in the data active = activity change below about -50%; inconclusive = mostly about -30% to -49%
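THP-1 cells pretreated 1 hr with compounds (up to 57.5 uM final), then stimulated with LPS (250 ng/mL final) plus ATP (1.25 mM final); secreted IL-1B measured by AlphaLISA after 16 hr, decreased signal indicating inhibition.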
HT1080 IDH1KD tx: HT-1080 IDH1 knockdown cell toxicity (counter line); 360,000 tested, 2% active; Potency, µM (titrated, usually from 46.1 µM), inactives show top-dose activity, negative = toxicity, actives largely listed as cytotoxic; HT-1080 IDH1 knockdown viability, ATP luminescence, 48 h; AID 686971;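 also: potency is read from the fitted curve at half-maximal effect; 0% = DMSO wells and -100% = cell-free medium wells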
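Knockdown cells (IDH1KD HT-1080) received compounds 2 h after plating at 750 cells/well and were kept 48 h at 37 °C in 5% FBS RPMI. A CellTiter-Glo luminescence read gave % activity for curve fitting.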
TDP1 cell noCPT: qHTS for Inhibitors of human tyrosyl-DNA phosphodiesterase 1 (TDP1): qHTS in cells in absence of CPT. DT40 Tdp1-/- hTDP1 cells, no CPT, ATP luminescence, 48 h. Potency, µM (highest dose often 46.2 µM), without a hit: at the top dose activity change, negative = growth inhibition, usual class: inhibitors. 420,000 tested, 15% active. AID 686978, 2013; also: potency is read from the fitted curve at half-maximal effect; nearly all actives have a fitted effect of over 55% in size
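Growth of hTDP1-complemented DT40 Tdp1-knockout cells is measured by ATP luminescence after at least 48 hr compound exposure at 37 °C, with DMSO substituting for the 20 nM CPT used in the parallel screen.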
TDP1 cell CPT: DT40-hTDP1 cell growth loss with CPT | 420,000 tested, 12% active | chicken DT40 Tdp1-/-;hTDP1 cells + 20 nM CPT, ATP luminescence, 48 h | Potency, µM (highest dose often 46.2 µM), for the others: at the top dose activity change, negative = growth inhibition, usual class: inhibitors; also: potency is read from the fitted curve at half-maximal effect; nearly all actives have a fitted effect of over 55% in size
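Chicken DT40 Tdp1-/- cells stably complemented with human TDP1 were seeded at 400 cells/well in medium containing 20 nM camptothecin, exposed to pin-transferred compounds, and grown at 37 °C for at least 48 hr. Viability was read as ATP luminescence.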
HT1080NT lethal: kills 2HG-producing HT-1080-NT fibrosarcoma cells; HT-1080-NT fibrosarcoma viability, CellTiter-Glo ATP luminescence, 48 h; Potency, µM (highest dose often 46.1 µM), without a hit: top-dose activity, negative = less viability, most hits filed as cytotoxic; 360,000 tested, 1.6% active;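 also: NT is the 2HG producing partner of a matched IDH1 knockdown line; potency is read from the fitted curve at half-maximal effect; 0% = DMSO-treated cells and -100% = media-only wells without cells; nearly all actives have a fitted effect of over 55% in size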
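HT-1080-NT; 750 cells/well; 5% FBS RPMI; 48 h compound, 37 degrees C; CellTiter-Glo luminescence; curve fitting and curve-class assignment.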
The depositor's hits bear a star; ? = inconclusive; · = no result given; [ ] = dose if it differs, or a comment. Unless noted, calls follow the shape of the dose curve; as a rule, active = well fitted curve in the direction sought with a large enough effect; inconclusive = small, poorly fitted or top-dose-only effect, or another doubt; inactive = no such curve, though single readings can be large; an effect the other way counts as inactive or inconclusive. Unless noted, % is scaled to controls: 0 for no effect and ±100 for the full control effect.

SMILES	IL-1B inflam inh	HT1080 IDH1KD tx	TDP1 cell noCPT	TDP1 cell CPT	HT1080NT lethal
O=C(c1ccc(CS(=O)(=O)c2c(Cl)cccc2Cl)o1)N1CCN(c2ccccc2)CC1	·	·	15µM*	?	·
COC(=O)c1cn(NC(=O)Cc2c(F)cccc2Cl)c(=O)c2ccccc12	12	4%	-19%	-21%	6%
CN(C)CCSc1nc(N)c2c3c(sc2n1)CN(C)CC3	12	-1%	?	?	1%
Cc1ccc(-n2c(O)c(C=NC3CCS(=O)(=O)C3)c3ccccc3c2=O)c(C)c1 (configuration not stated)	·	-6%	?	21µM*	-13%
CN1C(=O)C(C)(C)c2cc(S(=O)(=O)NCc3ccc(C(=O)Nc4ccc(Cl)cc4)cc3)ccc21	·	·	13µM*	18µM*	·
COc1ccc(N(CC(=O)N2CCN(Cc3ccccc3)CC2)S(C)(=O)=O)c(OC)c1	0	12%	13µM*	?	10%
CCCc1nnc(NC(=O)CCC(=O)N2CCN(Cc3ccc(C)cc3C)CC2)s1	10	-12%	8.2µM*	-22%	-21%
COc1cccc(CN(C)C(=O)C23CC4CC(CC(NC(C)=O)(C4)C2)C3)c1OC	11	3%	-8%	?	2%
O=C(CSc1nc2ccccc2n1Cc1ccccc1Cl)N/N=C/c1ccccc1C(=O)O	-12	2%	?	?	-1%
Cc1[nH]n(-c2ccccc2)c(=O)c1C(=O)c1ccc(Cl)cc1	77	-29%	?	?	?
Cc1occc1C(=O)N/N=C/c1cccnc1	13	-16%	-15%	-14%	-4%
O=C(COC(=O)/C=C/c1cn(-c2ccccc2)nc1-c1ccc2c(c1)OCCO2)NC1CCS(=O)(=O)C1 (configuration not stated)	?	-7%	21µM*	?	-6%
CC(=O)Oc1ccc(OC(C)=O)c(SCCCCCN2CCOCC2)c1	0	?	3.7µM*	?	?
CCN(CC)S(=O)(=O)c1cccc(C(=O)NC(C(=O)Nc2nnc(C)s2)C(C)C)c1 (configuration not stated)	6	3%	?	?	7%
C=CC[C@]12CC=CC(=O)[C@@]1(O)O[C@H](c1ccc(OC)c(OC)c1)[C@H]2C	-115*	-16%	5.8µM*	10µM*	-2%
COc1ccc(C)cc1NC(=O)Cc1csc(NC(=O)Nc2ccccc2OC)n1	39	-9%	16µM*	?	-20%
COc1cccc(NC(=O)C2CCN(S(=O)(=O)c3ccc4c(c3)N(C(C)=O)CCO4)CC2)c1	24	-2%	5%	-19%	21%
O=C1NC(Cc2ccc(O)cc2)c2nc3ccc(Cl)cc3c(=O)n2-c2cc3ccccc3cc21 (configuration not stated)	20	?	5.2µM*	6.5µM*	15µM*
Cc1cccc([N+](=O)[O-])c1NC(=O)CN(Cc1ccccc1)Cc1ccccc1	?	-10%	21µM*	26µM*	-12%
O=c1[nH]c(C2CCN(S(=O)(=O)c3ccccc3C(F)(F)F)CC2)nc2c1nnn2Cc1ccccc1	-51*	?	?	?	?
O=C(NCCc1cnc[nH]1)c1ccc(-c2ccccc2)cc1	-54*	-11%	-10%	-41%	-6%
COc1ccc2cc(C(=O)N3CCN(c4ccc(F)cc4)CC3)[nH]c2c1	27	9%	-16%	-15%	11%
COc1ccccc1/C=C/C(=O)NCC(=O)N/N=C(\CCC(=O)O)c1ccccc1	-13	21%	-24%	-4%	-2%
CCOC(=O)N1CCN(C(=O)C2CCCN(c3ncnc4c3nc3n4CCCCC3)C2)CC1 (configuration not stated)	10	-3%	?	?	5%
Cc1ccc(S(=O)(=O)N2CCN(C(=O)c3cc(C4CC4)nn3-c3ccccc3)CC2)cc1	19	6%	?	?	0%
SMILES	IL-1B inflam inh	HT1080 IDH1KD tx	TDP1 cell noCPT	TDP1 cell CPT	HT1080NT lethal
COCCCNC(=O)c1cn(CC(C)C)c(=O)c2c1c1ccccc1n2C	-20	-3%	-25%	?	1%
O=C1c2ccccc2C(=O)N1CN(C(=O)c1ccccc1)c1ccc(O)cc1	-8	4%	-5%	2%	11%
CCCOc1ccc(NC(=O)CC2C(=O)N(c3cccc(OC)c3)C(=O)N2Cc2cccs2)cc1 (configuration not stated)	·	·	21µM*	?	·
CCN(CC)S(=O)(=O)c1ccc(NC(=O)CCc2c(C)nc3cc(-c4ccc(Cl)cc4)nn3c2C)cc1	·	·	3.7µM*	4.6µM*	·
O=C(Cn1cc(SCc2ccc(Br)cc2)c2ccccc21)N1CCCCC1	·	·	16µM*	?	·
O=C1CCCN1C(=O)CSc1ccc2ccccc2n1	19	10%	0%	15%	19%
O=C(CC1(CC2=NS(=O)(=O)c3ccccc3N2)CCCC1)NCCc1ccccc1	-12	-6%	?	15µM*	-10%
Cc1ccc(Cl)cc1NC(=O)C1CCCN1S(=O)(=O)c1ccc(-c2ccc(=O)[nH]n2)s1 (configuration not stated)	-77*	?	15µM*	-25%	-22%
COc1ccc(CC(=O)Oc2ccc(C)cc2Br)cc1OC	-4	0%	1%	-18%	2%
Cc1ccnc(NC(=O)c2cc3cc(F)ccc3s2)c1	?	-21%	-10%	-11%	-15%
COc1cccc(CN2CC(C(=O)N3CCCC3)CCC2=O)c1 (configuration not stated)	2	3%	22%	5%	9%
C[C@H](CO)N1C[C@H](C)[C@@H](CN(C)S(=O)(=O)c2ccccc2)Oc2c(NC(=O)Nc3ccccc3)cccc2C1=O	-7	5%	-22%	-17%	7%
COc1cc(NC(=O)C2(C)CCN2C(C)C)cc(OC)c1OC (configuration not stated)	-8	-3%	3%	-1%	15%
O=S(=O)(c1ccc(Cl)cc1)c1nc(-c2cccs2)oc1N1CCCCC1	·	·	16µM*	?	·
COc1ccc(OCCNC(=O)c2ccccc2OCC(=O)N2CCCCC2)cc1	2	-8%	18µM*	21µM*	-20%
Fc1cccc(Cl)c1/C=N/Nc1ccccn1	10	-14%	-26%	4%	-17%
